# AmpC inh detg: inhibitors of E. coli AmpC beta-lactamase with detergent; P00811; AmpC hydrolysis of nitrocefin, absorbance 480 nm, 0.01% Triton; Potency, µM (series often up to 114 µM), for the others: top-dose activity change, negative = inhibition, hits mostly inhibitors; 0.041% of 370,000 active; AID 485294;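 further: 0% = no-compound wells and -100% = no-enzyme wells; nearly all actives have a fitted effect of over 25% in size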
# Target sequence (P00811 whole entry, looked up): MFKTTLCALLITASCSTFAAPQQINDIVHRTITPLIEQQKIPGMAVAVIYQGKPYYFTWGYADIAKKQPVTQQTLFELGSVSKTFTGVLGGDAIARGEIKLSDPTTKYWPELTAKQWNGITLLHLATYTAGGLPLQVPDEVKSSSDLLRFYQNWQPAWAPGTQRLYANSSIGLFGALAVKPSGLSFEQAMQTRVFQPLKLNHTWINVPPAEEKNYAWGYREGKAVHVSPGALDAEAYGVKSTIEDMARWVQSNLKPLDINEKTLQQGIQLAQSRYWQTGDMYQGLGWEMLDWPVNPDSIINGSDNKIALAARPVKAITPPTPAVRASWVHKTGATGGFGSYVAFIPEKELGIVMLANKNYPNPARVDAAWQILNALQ
#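 AmpC (5.3 nM in the dispensed reagent) in 20 mM phosphate pH 7.0 with 0.01% (detergent screen) or 0.0001% Triton X-100 was preincubated with compounds for 15 min at room temperature. Nitrocefin was then added from an 800 uM solution, and hydrolysis was followed at 480 nm.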
# AmpC inh no detg: blocks E. coli AmpC beta-lactamase in detergent-free assay; AmpC nitrocefin hydrolysis, absorbance 480 nm, 0.0001% Triton; Potency, µM (titrated, usually from 57.1 µM), for inactives: top-dose activity change, negative = inhibition, hits mostly inhibitors; 0.52% of 330,000 active;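 further: plate controls were no compound for no effect and no enzyme for full effect; nearly all actives have a fitted effect of over 20% in size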
#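 AmpC (5.3 nM in the dispensed reagent) in 20 mM phosphate pH 7.0 with 0.01% (detergent screen) or 0.0001% Triton X-100 was preincubated with compounds for 15 min at room temperature. Nitrocefin was then added from an 800 uM solution, and hydrolysis was followed at 480 nm.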
# Sm TGR block: inhibitors of Schistosoma mansoni thioredoxin glutathione reductase. Q962Y6. purified TGR, DTNB reduction, TNB absorbance 405 nm. Potency, µM (top dose mostly 114 µM), for inactives: at the top dose activity change, negative = inhibition, actives largely listed as inhibitors. 3% of 360,000 active; further: nearly all actives have a fitted effect of over 60% in size
#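 First, TGR (20 nM dispensed) and NADPH were mixed with compound. Second, a 15 min room-temperature incubation followed. Third, further NADPH and then DTNB were added to start the reaction. Finally, TNB absorbance was monitored kinetically.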
# An asterisk follows results filed as active; ? = inconclusive; / = no result given. Most compounds without a hit are left out; they make up all but 3.3% or so of the library. The call rests on the fitted dose curve; in most records, active means well fitted curve in the direction sought with a large enough effect; inconclusive means small, poorly fitted or top-dose-only effect, or another doubt; inactive means no such curve, though single readings can be large; an effect the other way counts as inactive or inconclusive. Unless noted, on the % scale 0 is the no-effect control and ±100 the full control effect; potency means the concentration at half of the fitted maximal effect.
SMILES,AmpC inh detg,AmpC inh no detg,Sm TGR block
CCN(C(=O)c1cccn(Cc2cccc(Cl)c2)c1=O)c1ccccc1,5%,/,12%
Cc1ccc(S(=O)(=O)N2CCC(C(=O)N[C@@H](C)C(=O)Nc3ccc(F)cc3)CC2)cc1,-9%,23%,-20%
Cc1ccc(C(=O)CC(C(=O)O)n2cncn2)cc1 (stereo not drawn),-19%,-47%,-20%
COc1ccc2c(CC(=O)OCC(=O)Nc3ccc(C)cc3)coc2c1,-14%,-33%,9%
Cc1cccc(C2C=C(c3ccc(C)c(C)c3)Nc3nnnn32)c1 (stereo not drawn),-8%,/,40µM*
COc1cccc(Nc2ncnc3nc[nH]c23)c1,?,3.2µM*,3%
Cc1cc(C)c2c(CN3CCCCC3)cc(=O)oc2c1,-10%,-22%,34%
Cn1c(O)c(/C=N/NC(=O)c2ccncc2)c(=O)[nH]c1=S,2%,7%,-26%
O=C(CSc1nc2ccccc2s1)N/N=C/c1ccco1,3%,-25%,-2%
O=C(NCc1cccnc1)C1c2ccccc2C(=O)N1Cc1ccco1 (stereo not drawn),-7%,-6%,35µM*
COc1ccc(N(CC(=O)NCc2ccco2)S(C)(=O)=O)c(OC)c1,-1%,4%,-18%
COc1cccc(CNc2ncnc3cc(OC)c(OC)cc23)c1,5%,3.2µM*,1%
Cc1ccc(Cl)cc1N1CCN(C(=O)c2ccc(CS(=O)(=O)c3ccc(Br)cc3)o2)CC1,-2%,/,2%
O=C(CSc1nc2nn(-c3ccccc3)c(=O)c-2c2n1CCCCC2)Nc1ccc(F)c(F)c1,/,10µM*,/
Cc1c(NC(=O)COc2ncnc3ccccc23)c(=O)n(-c2ccccc2)n1C,-8%,-24%,35µM*
c1cncc(C2Nc3cccc4cccc(c34)N2)c1,1%,-31%,8.9µM*
Cc1ccc(C2CC(=O)C=C(O)C2)cc1 (stereo not drawn),-14%,14µM*,8%
COc1ccc2c(C)c(CCC(=O)NCc3ccc(C)cc3)c(=O)oc2c1,15%,/,2%
COCCNC(=O)CCCn1c(SCc2ccccc2C)nc2c(sc3ccccc32)c1=O,18%,/,-1%
Cc1ccc(S(=O)(=O)/C(=C/Cl)NC(=O)c2ccccc2)cc1,?,-18%,40µM*
O=C(CCl)N(CCCNC(=O)C(F)(F)F)c1ccc([N+](=O)[O-])cc1,-1%,-5%,2.8µM*
COc1ccc(-c2noc(N(c3ccc(F)c(Cl)c3)c3nc(-c4ccc(OC)c(OC)c4)no3)n2)cc1OC,-3%,/,-1%
O=C(NCCCN1CCCC1)c1ccc(CS(=O)(=O)c2ccc(Br)cc2)o1,0%,88%,-20%
CCn1cc(C(=O)N2CCN(c3cccc(C)c3C)CC2)c2cc(OC)c(OC)cc2c1=O,-10%,/,5%
COCCCn1c(SCC(=O)Nc2ccccc2OC)nc2c(sc3ccccc32)c1=O,6%,/,5%
SMILES,AmpC inh detg,AmpC inh no detg,Sm TGR block
COc1ccc(-c2nc(SCC(=O)Nc3ccc4c(c3)OCCO4)c(-c3ccc(C)cc3)[nH]2)cc1OC,18%,/,2%
CCOC(=O)c1cccc(NC(=O)c2ncoc2-c2ccco2)c1,-12%,/,-5%
c1ccc(-n2ncc3c(NCCN4CCOCC4)ncnc32)cc1,?,-4%,-1%
COc1ccc(CCNC(=O)c2c[nH]n3c(=O)c(Cc4ccccc4Cl)c(C)nc23)cc1OC,3%,/,33%
COC(=O)C1=C(C)NC(=O)NC1c1ccc(-c2ccc(Cl)cc2)o1 (stereo not drawn),-6%,-17%,14µM*
Cc1cc(C)n2nc(CNC(=O)c3ccc(Cl)cc3)nc2n1,-1%,/,7%
C=C1C(=O)O[C@@H]2C[C@@H](C)[C@@H]3C4OC4C(=O)[C@@]3(C)[C@@H](O)[C@H]12 (stereo partly drawn),-2%,44%,40µM*
S=c1sc2ccccc2n1CCc1ccncc1,1%,-11%,-14%
Fc1cccc(F)c1/C=C/c1ccc2ccccc2n1,1%,-32%,-25%
COC(=O)c1n[nH]nc1-c1ccccc1,-15%,-7%,9%
O=C(CSC1=Nc2ccccc2C2=NC(Cc3ccccc3)C(=O)N12)Nc1ccccc1F (stereo not drawn),2%,/,3%
Oc1ccc2ccccc2c1CNc1ccc(Br)cn1,-6%,-46%,0%
C=CCSc1ncc(C(=O)OCC)c(N)n1,5%,-10%,5%
COc1cccc(C(=O)NC(=S)Nc2ccc(N3CCCC3)cc2)c1,-3%,-32%,?
Nc1nn(-c2ccccc2)nc1C(=O)OCc1ccccc1Br,1%,/,18%
COc1cc(/C=N/NC(=O)CN2CCOCC2)ccc1OCc1ccccc1,?,23%,-9%
CN1C(C(=O)c2ccccc2)=C(NC(=O)c2ccccc2Br)c2ccccc2S1(=O)=O,10%,/,2%
CC(=O)CCc1oc2ccc(C)cc2c1-c1ccccc1,-3%,23%,0%
COC(=O)/C(=N/Nc1ccccc1C)N1CCCc2ccccc21,-8%,-7%,-11%
CCCCCC1CC(CC#CCN2CCOCC2)C(=O)O1 (stereo not drawn),-5%,-7%,22µM*
Cc1nc(N2CCCC2)c2c(C(=O)Nc3ccc(C)c(Cl)c3)c(C)oc2n1,21%,/,6%
CCOC(=O)C1=C(c2ccccc2)N=c2s/c(=C\c3ccco3)c(=O)n2C1c1cccs1 (stereo not drawn),0%,13µM*,?
Cc1cccc(NC(=O)CNC(=O)COc2ccc(C(=O)c3ccc(F)cc3)cc2)c1C,-1%,-54%,1%
Cc1ccc(N2CCN(c3ncnc4onc(-c5ccc(F)cc5)c34)CC2)c(C)c1,1%,/,-1%
Cc1cc(C)cc(NC(=O)C(=O)NCC(c2cccnc2)N2CCc3ccccc3C2)c1 (stereo not drawn),20%,/,-5%
SMILES,AmpC inh detg,AmpC inh no detg,Sm TGR block
C[n+]1ccccc1/C=C/c1ccc([N+](=O)[O-])cc1,-5%,-17%,-27%
O=C(CSC1=Nc2ccccc2N=C(c2ccc(F)cc2)C1)Nc1cccc(C(F)(F)F)c1,-3%,/,-5%
CC1CC(C)CN(c2cc(N(C)CCO)c([N+](=O)[O-])c3nonc23)C1 (stereo not drawn),-6%,70%,-9%
Cc1cccc(CN2CCN(C(=O)CCl)CC2)c1,1%,-11%,35µM*
NC(=O)c1cc[n+](CC2=C(C(=O)O)N3C(=O)[C@@H](NC(=O)C(c4ccccc4)S(=O)(=O)[O-])[C@H]3SC2)cc1 (stereo partly drawn),-5%,-15%,-10%
O=C(CCl)N1c2ccccc2OCC1c1ccccc1 (stereo not drawn),1%,-9%,3.2µM*
FC(F)(F)c1ccc(C2[C@H]3CN(Cc4ccc(-c5ccccc5)cc4)[C@H](c4ccccc4)C34CC2(c2cccnc2)C4)cc1 (stereo partly drawn),2%,-12%,-4%
